# Measured values as given in article PMC7862700, “An all-to-all approach to the identification of sequence-specific readers for epigenetic DNA modifications on cytosine”.
# Experiments:
# Experiment in all cases: DAPPL (digital affinity profiling via proximity ligation, sequencing); 10 mM Tris-HCl pH 7.5, 50 mM NaCl, 1 mM DTT, 4% glycerol, room temperature, 30 min; GST-TFs on glutathione beads, 16-mer random dsDNA library, 0.1% formaldehyde crosslink after washing; high values mean tight binding
# FEV = molecular target: T1, FEV (Homo sapiens, UniProt Q99581 1-238); conditions: protein: recombinant; tags: N-terminal GST; dsDNA, one strand shown
# T1 sequence: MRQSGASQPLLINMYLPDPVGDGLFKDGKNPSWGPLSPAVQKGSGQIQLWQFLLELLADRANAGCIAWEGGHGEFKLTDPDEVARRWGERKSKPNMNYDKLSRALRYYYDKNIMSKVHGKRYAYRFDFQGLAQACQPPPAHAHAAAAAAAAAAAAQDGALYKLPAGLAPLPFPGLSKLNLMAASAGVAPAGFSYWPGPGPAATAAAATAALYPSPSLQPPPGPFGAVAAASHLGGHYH
# How it was run: (§1)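 Each value of binding signal is a hexamer's read frequency for a factor divided by the same hexamer's frequency in the tag-only sample. Barcoded, bead-captured GST fusions of human transcription factors made in yeast were pooled with that sample and incubated with 200 nmole of a random double-stranded 16-mer DNA library in Tris/NaCl/DTT/glycerol buffer at room temperature for 30 min. Washing, 0.1% formaldehyde crosslinking, proximity ligation, PCR and Illumina NextSeq500 sequencing followed.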
# ETV5 = ETV5 (Homo sapiens, UniProt P41161 1-510); conditions: protein: recombinant; tags: N-terminal GST; dsDNA, one strand shown
# ETV5, sequence (P41161 whole entry): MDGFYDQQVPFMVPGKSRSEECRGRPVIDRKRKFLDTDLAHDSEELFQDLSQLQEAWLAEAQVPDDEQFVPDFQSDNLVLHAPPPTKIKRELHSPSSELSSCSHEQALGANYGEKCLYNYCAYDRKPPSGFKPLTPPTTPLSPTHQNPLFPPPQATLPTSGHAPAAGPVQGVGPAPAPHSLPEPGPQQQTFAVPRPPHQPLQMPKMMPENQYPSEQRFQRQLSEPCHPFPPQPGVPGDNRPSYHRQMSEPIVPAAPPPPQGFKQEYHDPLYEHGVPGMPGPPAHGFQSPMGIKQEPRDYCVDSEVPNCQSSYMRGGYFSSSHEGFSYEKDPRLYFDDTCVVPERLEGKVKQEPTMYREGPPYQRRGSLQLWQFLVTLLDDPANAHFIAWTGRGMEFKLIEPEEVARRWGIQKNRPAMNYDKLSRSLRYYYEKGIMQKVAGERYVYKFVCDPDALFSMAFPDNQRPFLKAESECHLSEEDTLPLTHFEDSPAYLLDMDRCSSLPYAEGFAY
# How it was run: as §1
# HSF1 = HSF1 (Homo sapiens, UniProt Q00613 1-529); conditions: protein: recombinant; tags: N-terminal GST; chain copies: 3; dsDNA, one strand shown
# HSF1, sequence (Q00613 whole entry): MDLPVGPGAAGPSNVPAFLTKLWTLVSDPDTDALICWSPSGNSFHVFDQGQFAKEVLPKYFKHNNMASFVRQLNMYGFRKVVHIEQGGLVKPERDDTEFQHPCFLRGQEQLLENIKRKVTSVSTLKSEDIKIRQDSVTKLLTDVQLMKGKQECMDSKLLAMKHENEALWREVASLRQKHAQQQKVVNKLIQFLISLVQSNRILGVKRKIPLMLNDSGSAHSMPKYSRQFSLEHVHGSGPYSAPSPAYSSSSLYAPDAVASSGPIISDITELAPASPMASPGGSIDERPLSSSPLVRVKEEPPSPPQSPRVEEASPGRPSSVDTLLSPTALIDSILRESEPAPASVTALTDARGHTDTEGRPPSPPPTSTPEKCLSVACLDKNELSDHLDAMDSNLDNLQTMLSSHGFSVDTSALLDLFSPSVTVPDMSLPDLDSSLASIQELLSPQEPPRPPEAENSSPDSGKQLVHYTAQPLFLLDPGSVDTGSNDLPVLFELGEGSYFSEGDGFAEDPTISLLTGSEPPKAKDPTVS
# How it was run: as §1
# SPIC = molecular target: T2, SPIC (Homo sapiens, UniProt Q8N5J4 1-248); conditions: protein: recombinant; tags: N-terminal GST; dsDNA, one strand shown
# T2 sequence: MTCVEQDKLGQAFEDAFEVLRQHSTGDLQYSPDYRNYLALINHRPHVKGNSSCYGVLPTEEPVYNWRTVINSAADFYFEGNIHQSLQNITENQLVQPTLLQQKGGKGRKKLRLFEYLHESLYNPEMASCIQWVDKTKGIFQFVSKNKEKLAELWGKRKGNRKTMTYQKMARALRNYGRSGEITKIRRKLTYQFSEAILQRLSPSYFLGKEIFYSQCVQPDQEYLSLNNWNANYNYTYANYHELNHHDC
# How it was run: as §1
# ELF4 = ELF4 (Homo sapiens, UniProt Q99607 1-663); conditions: protein: recombinant; tags: N-terminal GST; dsDNA, one strand shown
# ELF4, sequence (Q99607 whole entry): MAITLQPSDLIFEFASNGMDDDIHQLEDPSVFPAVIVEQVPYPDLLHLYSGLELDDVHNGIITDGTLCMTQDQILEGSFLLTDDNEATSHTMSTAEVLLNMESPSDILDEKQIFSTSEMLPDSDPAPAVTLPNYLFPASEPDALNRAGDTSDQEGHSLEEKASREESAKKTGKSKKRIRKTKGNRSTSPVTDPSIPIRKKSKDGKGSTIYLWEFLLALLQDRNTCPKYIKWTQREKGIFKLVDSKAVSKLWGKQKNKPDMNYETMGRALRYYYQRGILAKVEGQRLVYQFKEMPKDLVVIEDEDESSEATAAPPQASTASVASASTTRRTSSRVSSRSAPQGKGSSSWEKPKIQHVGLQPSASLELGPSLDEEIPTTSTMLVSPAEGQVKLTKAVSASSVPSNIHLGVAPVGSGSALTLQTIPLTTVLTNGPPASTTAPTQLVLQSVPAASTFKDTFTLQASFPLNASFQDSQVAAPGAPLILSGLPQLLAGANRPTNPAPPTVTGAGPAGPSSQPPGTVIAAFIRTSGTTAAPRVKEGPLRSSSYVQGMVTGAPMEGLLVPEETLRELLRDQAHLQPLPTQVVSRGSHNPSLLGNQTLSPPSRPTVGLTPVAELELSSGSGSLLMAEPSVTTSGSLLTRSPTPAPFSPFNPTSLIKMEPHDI
# How it was run: as §1
# ELK4 = molecular target: T3, ELK4 (Homo sapiens, UniProt P28324-2 1-405); conditions: protein: recombinant; tags: N-terminal GST; dsDNA, one strand shown
# T3 sequence: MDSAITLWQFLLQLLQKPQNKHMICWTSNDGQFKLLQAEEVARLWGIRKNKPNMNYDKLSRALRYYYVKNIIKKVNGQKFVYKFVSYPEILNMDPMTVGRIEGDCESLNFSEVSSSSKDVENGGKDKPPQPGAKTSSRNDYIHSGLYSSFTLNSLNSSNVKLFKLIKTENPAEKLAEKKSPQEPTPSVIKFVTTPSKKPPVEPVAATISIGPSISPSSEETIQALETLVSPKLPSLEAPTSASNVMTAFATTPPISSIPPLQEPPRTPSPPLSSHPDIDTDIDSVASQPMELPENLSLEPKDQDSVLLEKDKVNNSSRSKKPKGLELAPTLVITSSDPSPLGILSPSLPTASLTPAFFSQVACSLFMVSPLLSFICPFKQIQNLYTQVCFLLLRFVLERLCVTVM
# How it was run: as §1
# ETV2 = molecular target: T4, ETV2 (Homo sapiens, UniProt O00321 1-342); conditions: protein: recombinant; tags: N-terminal GST; dsDNA, one strand shown
# T4 sequence: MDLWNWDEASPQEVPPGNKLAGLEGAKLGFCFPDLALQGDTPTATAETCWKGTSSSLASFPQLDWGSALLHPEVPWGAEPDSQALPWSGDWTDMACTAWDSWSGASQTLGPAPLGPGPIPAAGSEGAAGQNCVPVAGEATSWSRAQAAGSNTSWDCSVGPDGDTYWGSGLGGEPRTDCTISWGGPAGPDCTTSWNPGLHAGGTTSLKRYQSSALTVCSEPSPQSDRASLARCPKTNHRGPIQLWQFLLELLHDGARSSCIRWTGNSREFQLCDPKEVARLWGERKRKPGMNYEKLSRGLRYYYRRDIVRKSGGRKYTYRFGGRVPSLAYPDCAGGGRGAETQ
# How it was run: as §1
# ELF3 = molecular target: T5, ELF3 (Homo sapiens, UniProt P78545 1-371); conditions: protein: recombinant; tags: N-terminal GST; dsDNA, one strand shown
# T5 sequence: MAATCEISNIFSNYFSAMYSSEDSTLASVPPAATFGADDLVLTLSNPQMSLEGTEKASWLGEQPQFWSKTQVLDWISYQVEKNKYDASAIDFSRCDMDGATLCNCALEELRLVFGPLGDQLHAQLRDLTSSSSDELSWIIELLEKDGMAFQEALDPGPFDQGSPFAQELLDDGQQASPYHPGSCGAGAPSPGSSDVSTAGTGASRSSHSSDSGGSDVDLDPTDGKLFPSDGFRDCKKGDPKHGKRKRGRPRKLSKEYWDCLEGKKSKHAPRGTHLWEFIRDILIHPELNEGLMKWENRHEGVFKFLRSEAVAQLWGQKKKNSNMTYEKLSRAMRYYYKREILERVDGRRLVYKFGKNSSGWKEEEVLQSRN
# How it was run: as §1
# CRX = CRX (Homo sapiens, UniProt O43186 1-299); conditions: protein: recombinant; tags: N-terminal GST; dsDNA, one strand shown
# CRX, sequence (O43186 whole entry): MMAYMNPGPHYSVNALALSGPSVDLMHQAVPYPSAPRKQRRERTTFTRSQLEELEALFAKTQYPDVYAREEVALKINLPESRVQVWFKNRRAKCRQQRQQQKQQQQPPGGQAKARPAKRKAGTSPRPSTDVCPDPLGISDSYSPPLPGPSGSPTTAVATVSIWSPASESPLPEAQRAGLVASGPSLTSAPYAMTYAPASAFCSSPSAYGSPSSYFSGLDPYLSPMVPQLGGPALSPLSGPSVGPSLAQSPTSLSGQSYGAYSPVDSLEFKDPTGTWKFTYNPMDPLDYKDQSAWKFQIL
# How it was run: as §1
# ETV1 = ETV1 (Homo sapiens, UniProt P50549 1-477); conditions: protein: recombinant; tags: N-terminal GST; dsDNA, one strand shown
# ETV1, sequence (P50549 whole entry): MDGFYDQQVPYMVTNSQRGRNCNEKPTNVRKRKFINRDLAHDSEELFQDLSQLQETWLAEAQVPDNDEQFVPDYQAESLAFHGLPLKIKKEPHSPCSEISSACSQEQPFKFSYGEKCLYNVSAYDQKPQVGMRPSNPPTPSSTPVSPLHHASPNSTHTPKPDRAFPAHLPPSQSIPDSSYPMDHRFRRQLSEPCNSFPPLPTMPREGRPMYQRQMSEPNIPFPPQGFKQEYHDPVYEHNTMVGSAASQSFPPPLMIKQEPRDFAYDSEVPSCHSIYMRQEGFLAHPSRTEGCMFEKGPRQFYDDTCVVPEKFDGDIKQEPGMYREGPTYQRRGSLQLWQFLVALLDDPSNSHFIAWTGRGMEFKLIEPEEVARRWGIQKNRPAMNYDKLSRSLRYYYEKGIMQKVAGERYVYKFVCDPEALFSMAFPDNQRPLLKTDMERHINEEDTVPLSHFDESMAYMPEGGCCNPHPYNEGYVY
# How it was run: as §1
# ERF = molecular target: T6, ERF (Homo sapiens, UniProt P50548 1-548); conditions: protein: recombinant; tags: N-terminal GST; dsDNA, one strand shown
# T6 sequence: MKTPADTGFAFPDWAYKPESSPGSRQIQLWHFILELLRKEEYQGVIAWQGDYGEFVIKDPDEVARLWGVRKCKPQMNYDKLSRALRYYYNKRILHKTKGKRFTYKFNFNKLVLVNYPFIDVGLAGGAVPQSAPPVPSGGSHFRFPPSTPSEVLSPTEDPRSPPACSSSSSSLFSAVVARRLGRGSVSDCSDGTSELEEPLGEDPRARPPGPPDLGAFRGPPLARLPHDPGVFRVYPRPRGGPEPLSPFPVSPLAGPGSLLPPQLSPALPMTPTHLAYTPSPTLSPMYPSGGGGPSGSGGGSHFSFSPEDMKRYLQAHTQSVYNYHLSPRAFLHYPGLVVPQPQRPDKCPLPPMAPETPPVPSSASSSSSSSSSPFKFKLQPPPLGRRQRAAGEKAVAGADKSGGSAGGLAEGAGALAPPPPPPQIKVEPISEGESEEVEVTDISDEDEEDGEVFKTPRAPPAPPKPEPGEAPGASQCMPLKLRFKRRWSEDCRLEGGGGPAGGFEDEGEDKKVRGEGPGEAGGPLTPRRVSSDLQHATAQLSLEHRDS
# How it was run: as §1
# ETV3L = molecular target: T7, ETV3L (Homo sapiens, UniProt Q6ZN32 1-361); conditions: protein: recombinant; tags: N-terminal GST; dsDNA, one strand shown
# T7 sequence: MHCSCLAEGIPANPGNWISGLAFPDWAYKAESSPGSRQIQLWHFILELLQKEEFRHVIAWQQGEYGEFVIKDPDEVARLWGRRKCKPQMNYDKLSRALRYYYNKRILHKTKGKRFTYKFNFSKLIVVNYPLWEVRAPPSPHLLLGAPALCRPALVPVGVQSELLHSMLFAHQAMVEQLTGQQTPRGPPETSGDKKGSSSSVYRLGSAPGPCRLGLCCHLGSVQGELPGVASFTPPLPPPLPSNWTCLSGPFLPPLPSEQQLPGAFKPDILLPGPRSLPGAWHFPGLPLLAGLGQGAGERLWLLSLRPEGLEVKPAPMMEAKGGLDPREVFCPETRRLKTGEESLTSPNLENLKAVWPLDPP
# How it was run: as §1
# ETS2 = molecular target: T8, ETS2 (Homo sapiens, UniProt P15036 1-469); conditions: protein: recombinant; tags: N-terminal GST; dsDNA, one strand shown
# T8 sequence: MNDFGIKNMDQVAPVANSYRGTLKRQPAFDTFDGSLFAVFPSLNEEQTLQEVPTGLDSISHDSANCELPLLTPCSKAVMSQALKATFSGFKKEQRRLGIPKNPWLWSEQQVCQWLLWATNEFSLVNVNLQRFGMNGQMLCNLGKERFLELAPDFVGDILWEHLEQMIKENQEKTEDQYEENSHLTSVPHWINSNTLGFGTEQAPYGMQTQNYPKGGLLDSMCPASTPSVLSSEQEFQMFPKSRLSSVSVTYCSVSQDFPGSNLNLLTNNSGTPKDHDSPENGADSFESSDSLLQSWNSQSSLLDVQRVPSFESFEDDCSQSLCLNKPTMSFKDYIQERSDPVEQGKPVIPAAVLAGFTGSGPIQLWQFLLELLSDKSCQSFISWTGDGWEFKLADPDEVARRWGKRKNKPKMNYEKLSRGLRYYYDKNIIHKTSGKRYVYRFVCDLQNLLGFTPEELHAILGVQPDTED
# How it was run: as §1
# SPDEF = molecular target: T9, SPDEF (Homo sapiens, UniProt O95238 1-335); conditions: protein: recombinant; tags: N-terminal GST; dsDNA, one strand shown
# T9 sequence: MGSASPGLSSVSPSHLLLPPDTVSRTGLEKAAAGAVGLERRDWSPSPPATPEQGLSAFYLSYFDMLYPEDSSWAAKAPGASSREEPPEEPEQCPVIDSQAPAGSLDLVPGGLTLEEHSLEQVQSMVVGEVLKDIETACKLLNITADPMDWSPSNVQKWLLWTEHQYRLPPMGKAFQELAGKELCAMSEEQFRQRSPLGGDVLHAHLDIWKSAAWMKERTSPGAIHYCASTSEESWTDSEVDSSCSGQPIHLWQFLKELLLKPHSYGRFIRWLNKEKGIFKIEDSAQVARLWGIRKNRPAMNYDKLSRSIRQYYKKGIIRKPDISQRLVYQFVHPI
# How it was run: as §1
# ETV7 = molecular target: T10, ETV7 (Homo sapiens, UniProt Q9Y603 1-341); conditions: protein: recombinant; tags: N-terminal GST; dsDNA, one strand shown
# T10 sequence: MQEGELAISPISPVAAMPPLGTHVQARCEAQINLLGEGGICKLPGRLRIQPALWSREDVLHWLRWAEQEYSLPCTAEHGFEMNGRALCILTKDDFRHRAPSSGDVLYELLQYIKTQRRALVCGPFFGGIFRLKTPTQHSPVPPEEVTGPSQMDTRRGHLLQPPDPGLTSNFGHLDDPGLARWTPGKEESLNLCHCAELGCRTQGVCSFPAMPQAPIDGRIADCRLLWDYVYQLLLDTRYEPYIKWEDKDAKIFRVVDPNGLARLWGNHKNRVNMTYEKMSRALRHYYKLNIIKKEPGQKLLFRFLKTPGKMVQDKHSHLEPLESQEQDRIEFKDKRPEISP
# How it was run: as §1
# ELF5 = molecular target: T11, ELF5 (Homo sapiens, UniProt Q9UKW6-2 1-255); conditions: protein: recombinant; tags: N-terminal GST; dsDNA, one strand shown
# T11 sequence: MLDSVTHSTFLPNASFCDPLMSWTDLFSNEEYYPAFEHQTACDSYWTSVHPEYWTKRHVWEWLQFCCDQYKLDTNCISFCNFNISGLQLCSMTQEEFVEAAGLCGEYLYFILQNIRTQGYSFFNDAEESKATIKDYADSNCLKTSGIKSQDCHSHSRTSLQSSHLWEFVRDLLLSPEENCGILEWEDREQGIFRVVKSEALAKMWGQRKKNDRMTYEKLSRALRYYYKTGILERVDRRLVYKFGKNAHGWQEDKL
# How it was run: as §1
# ETV3 = molecular target: T12, ETV3 (Homo sapiens, UniProt P41162-2 1-143); conditions: protein: recombinant; tags: N-terminal GST; dsDNA, one strand shown
# T12 sequence: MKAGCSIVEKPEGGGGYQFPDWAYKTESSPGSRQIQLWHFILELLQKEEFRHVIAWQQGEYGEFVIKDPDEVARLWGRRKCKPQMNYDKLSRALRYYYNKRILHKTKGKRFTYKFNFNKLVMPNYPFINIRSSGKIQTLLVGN
# How it was run: as §1
# ETV6 = ETV6 (Homo sapiens, UniProt P41212 1-452); conditions: protein: recombinant; tags: N-terminal GST; dsDNA, one strand shown
# ETV6, sequence (P41212 whole entry): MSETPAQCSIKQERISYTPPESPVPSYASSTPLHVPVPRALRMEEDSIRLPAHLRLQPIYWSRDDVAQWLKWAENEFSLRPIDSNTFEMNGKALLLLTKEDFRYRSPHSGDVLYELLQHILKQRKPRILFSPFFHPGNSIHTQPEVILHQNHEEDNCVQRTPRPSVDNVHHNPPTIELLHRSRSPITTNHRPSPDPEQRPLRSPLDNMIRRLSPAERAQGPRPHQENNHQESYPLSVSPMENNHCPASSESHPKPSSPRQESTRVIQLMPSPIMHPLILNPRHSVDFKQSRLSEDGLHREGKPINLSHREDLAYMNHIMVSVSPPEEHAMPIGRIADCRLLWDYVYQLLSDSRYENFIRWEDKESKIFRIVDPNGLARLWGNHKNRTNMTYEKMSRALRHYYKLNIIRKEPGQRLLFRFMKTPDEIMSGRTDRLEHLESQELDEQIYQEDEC
# How it was run: as §1
sequence,measurement,setting,value
TGCTGG,binding signal,FEV,"1.09 fold enrichment (6-mer frequency, TF over GST control)"
same,binding signal,ETV5,"1.04 fold enrichment (6-mer frequency, TF over GST control)"
same,binding signal,HSF1,"1.43 fold enrichment (6-mer frequency, TF over GST control)"
same,binding signal,SPIC,"1.06 fold enrichment (6-mer frequency, TF over GST control)"
same,binding signal,ELF4,"1.12 fold enrichment (6-mer frequency, TF over GST control)"
same,binding signal,ELK4,"1.27 fold enrichment (6-mer frequency, TF over GST control)"
same,binding signal,ETV2,"1.22 fold enrichment (6-mer frequency, TF over GST control)"
same,binding signal,ELF3,"1.02 fold enrichment (6-mer frequency, TF over GST control)"
same,binding signal,CRX,"1.03 fold enrichment (6-mer frequency, TF over GST control)"
same,binding signal,ETV1,"1.08 fold enrichment (6-mer frequency, TF over GST control)"
same,binding signal,ERF,"1.2 fold enrichment (6-mer frequency, TF over GST control)"
same,binding signal,ETV3L,"1.22 fold enrichment (6-mer frequency, TF over GST control)"
same,binding signal,ETS2,"1.07 fold enrichment (6-mer frequency, TF over GST control)"
same,binding signal,SPDEF,"1.15 fold enrichment (6-mer frequency, TF over GST control)"
same,binding signal,ETV7,"1.13 fold enrichment (6-mer frequency, TF over GST control)"
same,binding signal,ELF5,"1.07 fold enrichment (6-mer frequency, TF over GST control)"
same,binding signal,ETV3,"1.11 fold enrichment (6-mer frequency, TF over GST control)"
same,binding signal,ETV6,"1.06 fold enrichment (6-mer frequency, TF over GST control)"
